Here are results for 59 compounds from PubChem BioAssay AID743279 (National Center for Advancing Translational Sciences (NCATS), 2014).

Screen size: about 360,000 compounds; about 17,000 (4.7%) were called active. About 5% were inconclusive and are not listed. The sample holds actives, similar compounds and a random draw of the others, so the mix is not that of the screen. A number with no mark means an inactive call. No stated cut-off is given here; in the data, active means activity change below about -50%; inconclusive means mostly about -30% to -49%; inactive means weaker than that.
On the % scale 0 is the no-effect control and ±100 the full control effect.

The nature of this assay: qHTS for Inhibitors of Inflammasome Signaling: IL-1-beta AlphaLISA Primary Screen. The following applies: THP-1 LPS/ATP IL-1B secretion, 16 h; at 57.5 µM, active compounds read low. The gist of the method:
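THP-1 cells pretreated 1 hr with compounds (up to 57.5 uM final), then stimulated with LPS (250 ng/mL final) plus ATP (1.25 mM final); secreted IL-1B measured by AlphaLISA after 16 hr, decreased signal indicating inhibition.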
Take `O=[N+]([O-])c1cc(S(=O)(=O)NCCc2ccccn2)ccc1Cl`: the activity change is -65.1% (active).
Then `Cc1ccc(COc2ccc(C(=O)NN)cc2)cc1`, with -17.7%; and `C=CCNc1scc(-c2ccccc2)[n+]1CC=C`, with -19.1%; and `O=C(Nc1ccc2c(c1)OCCO2)C(C1CC1)N1CCC(Cc2ccccc2)CC1` (centres undefined), with 11.6%.
Then `CC1CCCCC12NC(=O)N(CC(=O)Nc1ccc(S(=O)(=O)Nc3ncccn3)cc1)C2=O` (centres undefined), with -5.14%; and `CC(C)Cc1ccc(-c2cc3nc(NCc4cccc(Cl)c4)ccn3n2)cc1`, with 16.6%.
As for `Cc1ccc(C(=O)N/C(=C\c2cn(S(=O)(=O)N(C)C)c3ccccc23)C(=O)N2CCCC2)cc1`, the activity change was -17.6%.
For the compound `CN(CC(=O)Nc1ccc(Cl)cc1)C(=O)c1ccc(COc2ccccc2)cc1`, the activity change is 5.98%.
With `CC(=O)Nc1ccc(C(=O)N(C2=NC(C)CS2)c2ccc(Cl)cc2)cc1` (centres undefined) the entry was “inactive”; with `Cc1cc(O)ccc1-c1cc(C(=O)NCc2cc(C(F)(F)F)cc(C(F)(F)F)c2)[nH]n1`, -53.4% (active).
With `Cc1nn(-c2ccccc2)c2c1C(=O)NC(=O)C(C)(C)C2` the figure was -17.4%; with `CCNC(=O)C1(C)CCN(C(=O)c2ccccc2)C1` (centres undefined), 26.9%.
Then `O=C1OCC2=C1C(c1ccc(Cl)cc1)c1cc3c(cc1O2)OCO3` (centres undefined), with -0.909%.
On to `CCNC(=S)Nc1ccc(OC(F)(F)F)cc1`, for which the activity change was -1.65%.
With `Cn1c(=N)n(CC(O)c2cccs2)c2ccccc21` (centres undefined) the figure was 0%.
Then `Cc1nn(C)cc1C(=O)c1ccccc1`, with 0%; and `Oc1cc2c(cc1O)CN(C(=S)NCCc1ccc(Cl)cc1)CCC2`, with -66.9% (active); and `CCOC(=O)N(C)c1c(CC)nc2c(OCc3ccccc3C(=O)OC)cccn12`, with 6.05%.
Take `Cn1ccc(=Nc2ccc(NC(=O)c3ccc(N=c4ccn(C)c5ccc([N+](=O)[O-])cc45)cc3)cc2)cc1`: the activity change is -20.4%.
Then `COc1ccccc1-n1nnnc1S(=O)(=O)Cc1ccc(Cl)cc1`, with -119% (active); and `CCOc1cc(-c2nc3cc(C)ccn3c2NCC2CCCO2)ccc1O` (centres undefined), with 2.58%; and `O=C(NCC(=O)N1CCCC(C(F)(F)F)C1)c1ccccc1F` (centres undefined), with 6.36%.
With `O=C1COc2ccc(S(=O)(=O)Nc3ccc(OC(F)(F)F)cc3)cc2N1` the figure was 6.28%.
With `CC(C)CCOc1ccc(C(=O)Nc2cc(S(=O)(=O)N3CCOCC3)ccc2N2CCOCC2)cc1` the figure was -18.6%.
`O=S1(=O)CCN(Cc2ccccc2)CC1`: the activity change was -15.7%.
With `C=CCOc1ccc(/C=C2/C(=O)ON=C2C)cc1OCC` the figure was -98.7% (active).
On to `NS(=O)(=O)c1ccc(CCNC(=S)Nc2ccc(S(N)(=O)=O)cc2)cc1`, for which the activity change is -3.65%.
With `OCCN1CCN(c2ncnc3c2ncn3[C@H]2CN(Cc3ccco3)C[C@@H](CO)O2)CC1` the figure was 10%.
Then `O=C(c1cccnc1)N(Cc1ccccc1)C(=O)c1cccnc1`, with 33%; and `COc1ccc(C(=O)NCC(c2ccco2)N2CCc3ccccc32)cc1OC` (centres undefined), with -0.703%; and `Cc1cccc2cc(CN(Cc3nnnn3Cc3ccccc3)C3CCCC3)c(=O)[nH]c12`, with -64.3% (active).
Then `COc1ccc(C(=O)OCC(=O)NCCCc2ccccc2)cc1OC`, with 19%; and `CC1CCN(C(=O)c2ccc(CSc3ccc(Cl)cc3)cc2)CC1`, with -51.2% (active); and `O=C(COC(=O)COc1ccccc1F)Nc1cccc(S(=O)(=O)N2CCCCC2)c1`, with -4.52%.
As for `c1ccc(CNCc2ccc(CNCc3ccccc3)cc2)cc1`, the activity change was -20.3%.
Then `CCOC(=O)c1cc(-c2sc(NC(=O)c3ccccc3)nc2C)n(CCO)n1`, with -3.33%.
`Cc1cccc(C)c1NC(=O)C(c1cccc(F)c1)N1CCN(C)CC1` (centres undefined): the activity change is -18.5%.
With `CC(C)N(C(=O)CSc1nc(COc2ccccc2)nc2ccccc12)C(C)C` the figure was -71.7% (active).
With `CCOC(=O)c1c(S(=O)(=O)NCC(=O)Nc2ccc(C)cc2)c(C)n(C)c1C` the figure was -6.41%; with `Cc1cc(N2CCCC2)ccc1NC(=O)COc1ccc(Cl)cc1`, 2.28%.
Then `Cc1cccc(Nc2ccccc2C(=O)NCc2ccco2)c1C`, with 3.14%; and `CCCCCCCCCCOC(=O)Cn1c(COc2cccc(OC)c2)[n+](C)c2ccccc21`, with -79.3% (active); and `CCOc1c2ccc(C(=O)NCc3ccc4c(c3)OCO4)cc2nn1C`, with -4.17%.
For `O=c1[nH][nH]c2c1[C@H](c1ccc(Cl)cc1)O[C@H](CCc1ccccc1)C2`, the activity change was -5.73%.
Then `COc1ccc(OC)c(C2C3=C(N=c4s/c(=C\c5cccc(O)c5)c(=O)n42)c2ccccc2CC3)c1` (centres undefined), with -55.4% (active); and `CCC(C)C1(C2CCCC2)NC(=O)NC1=O` (centres undefined), with -5.19%; and `CCN(CC)C(=O)C(C)N1c2cccc3cccc(c23)S1(=O)=O` (centres undefined), with 13.2%.
Regarding `Clc1ccc(-n2nnnc2-c2cnc(-c3ccccn3)nc2-c2cccs2)cc1`, the activity change is -21.9%.
As for `COC(=O)Cc1ccc(NC(=S)NCc2ccccc2)cc1`, the activity change was 0.636%.
Then `C=C(C)C1CC=C(C)/C(=N\NC(=O)CNc2ccccc2OC)C1` (centres undefined), with -1.86%.
With `Cc1ccccc1C(OCC(O)CN1CCCCC1CCO)c1ccccc1` (centres undefined) the figure was -10.1%; with `Cc1cccc(N(CC(=O)N2CCCC2)S(C)(=O)=O)c1C`, 25%; with `CC(C)(C)OC(=O)N1CCC(NC(=O)c2[nH]cnc2C(=O)N[C@@H](Cc2ccccc2)C(=O)OCc2ccccc2)CC1`, -58% (active).
Then `CCN(CC)CCCNC(=O)c1cc(-c2cccc(Cl)c2)on1`, with -5.59%; and `CC(=O)Nc1ccc(S(=O)(=O)N2CCC(NC(=O)c3ccccc3)CC2)cc1`, with 7.08%; and `Cc1sc2ccccc2c1CNC[C@H]1O[C@@H](n2ccc(=O)[nH]c2=O)[C@H](O)[C@@H]1O`, with -9.54%.
In the case of `Cc1cc(O)ccc1NC1=CC(=O)CC(C)(C)C1`, the activity change was -0.895%.
Turning to `Cc1ccc(Nc2nc(-c3ccc(O)cc3O)cs2)nc1`, the activity change is -66.7% (active).
Then `CCc1c(C)nc2c(OC)cccc2c1Cl`, with -3.94%.
